As usually defined, the inhibition is the relative decrease from the control value, in per cent.

For 26 compounds, inhibition results are on record in PubChem BioAssay AID2012 (Sanford-Burnham Center for Chemical Genomics, 2009).

In this assay the target is Eukaryotic translation initiation factor 4H (Homo sapiens) (UniProt Q15056). As to the kind of experiment: human eIF4H binding inhibitors, primary screen, translation initiation inhibitor project, biochemical, uHTS, fluorescence polarization (AID 2012).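 Also: calls also rest on retests at 20 µM and on dose response follow-up.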 The following applies: eIF4H fluorescence polarization binding assay, stronger effect = higher value. Background: Fluorescence polarisation rises when a labelled molecule tumbles more slowly, as on binding a larger partner.

Out of some 290,000 compounds screened, about 2,700 (0.93%) were called active. No rule for the calls is given here. For the sample, actives were picked, then their nearest neighbours and some compounds at random.

For the compound `S=C(NCc1ccc2c(c1)OCO2)NCc1ccco1`, for the setting “at 35 µM”, the inhibition was -0.2% (inactive).

In the case of `COc1ccc(N2C(=O)C3CCCN3C2c2cccc(OC)c2)cc1` (centres undefined), the inhibition (at 35 µM) was -6.3% (inactive).

With `Fc1cccc(Cl)c1CSc1ccc(-c2ccco2)nn1`, the inhibition (at 35 µM) is 49.1% (inactive).

As to `CCCCNC(=O)C1(O)c2ccccc2NC(=O)N1c1ccc(Cl)cc1` (centres undefined), the inhibition (at 35 µM) was -2.3% (inactive).

For `COc1ccc(C(=O)OCC(=O)NCC2CCCCC2)cc1S(=O)(=O)N1CCCc2ccccc21`, the inhibition (at 35 µM) was -7.1% (inactive).

Regarding `O=C(c1cc(=O)c2ccccc2o1)N1CCN(c2ccccc2)CC1`, where the note is “at 35 µM”, the inhibition is 1.2% (inactive).

For the compound `N/C(=N\OS(=O)(=O)c1cccc([N+](=O)[O-])c1)c1ccncc1`, the inhibition is 73.8% (active) (at 35 µM) and 88.7% (confirmation average, at 20 µM).

As to `CCOC(=O)C(C)Sc1nnc(CSc2nc3nc(C)cc(C)n3n2)o1` (centres undefined), the inhibition (at 35 µM) is -7.5% (inactive).

`Cc1nc(C)c(-c2nnc(-c3cccc(S(=O)(=O)N(C)C)c3)o2)cc1C(=O)NN`: where the note is “at 35 µM”, the inhibition is -1.3% (inactive).

On to `O=C(Nc1ccccc1)/C(=C\c1ccco1)NC(=O)c1ccco1`, for which the inhibition (at 35 µM) is 26.2% (inactive).

Regarding `Cc1ccc(-n2c(C)cc(C(=O)CN3C(=O)C(=O)N(C4CCCC4)C3=O)c2C)cc1`, the inhibition (at 35 µM) is 1.2% (inactive).

As for `Cc1ccccc1NC(=O)CCNS(=O)(=O)c1ccc2[nH]c(=O)oc2c1`, for the setting “at 35 µM”, the inhibition is -5.4% (inactive).

For the compound `O=c1c(-c2cccc(Cl)c2)c[nH]n1-c1ccccc1`, the inhibition (at 35 µM) was 4.3% (inactive).

For `CC1CN(C(=S)Nc2ccc(S(N)(=O)=O)cc2)CC(C)O1` (centres undefined), under “at 35 µM”, the inhibition is 4.3% (inactive).

Take `CCOc1ccc(N(CC(=O)NCC2CCCO2)S(=O)(=O)c2ccc(C)cc2)cc1` (centres undefined): the inhibition (at 35 µM) was 11.5% (inactive).

Regarding `Cc1ccc(Cn2c(C)nc3c(c2=O)c2nc4ccccc4nc2n3Cc2ccco2)cc1`, the inhibition (at 35 µM) was 18% (inactive).

For the compound `CC(=O)N(CN1C(=O)C2C3C=CC(C3)C2C1=O)c1cccc(Cl)c1` (centres undefined), the inhibition by setting is: (at 35 µM) -5.8% (active); (confirmation average, at 20 µM) 61.4%.

In the case of `O=C(c1ccc(CS(=O)(=O)c2ccccc2)o1)N1CCN(c2ccccc2)CC1`, the inhibition reads like this: (at 35 µM) 93.4% (active); (confirmation average, at 20 µM) 73.1%.

`COc1cnc(-c2ccccn2)nc1Oc1ccc(C(C)(C)C)cc1`: for the setting “at 35 µM”, the inhibition was 11.9% (inactive).

For `COc1ccccc1N(C)C(=O)c1cc(S(=O)(=O)N2CCc3ccccc32)cn1C`, the inhibition (at 35 µM) was -9.4% (inactive).

`Cc1cc2ccccn2c1C(=O)c1cccc(F)c1`: under “at 35 µM”, the inhibition is -9.7% (inactive).

Take `COc1ccc(C23NCCN2C(=O)c2ccccc23)cc1` (centres undefined): for the setting “at 35 µM”, the inhibition is -1.8% (inactive).

For the compound `CC(c1ccccn1)N(C)C(=O)c1ccc2nc(Cc3cccc(Cl)c3)oc2c1` (centres undefined), the inhibition (at 35 µM) is -0.5% (inactive).

In the case of `COc1ccc(C)cc1-n1nnnc1SCC(=O)c1cc(C)n(Cc2ccco2)c1C`, where the note is “at 35 µM”, the inhibition is 64.8% (active).

As for `COc1ccccc1NC(=S)N1CCN(c2ccc(F)cc2)CC1`, under “at 35 µM”, the inhibition is -0.9% (inactive).

For `Cc1c(CC(=O)NCCCCCC(=O)O)c(=O)oc2cc3occ(-c4ccccc4)c3cc12`, the inhibition (at 35 µM) is 6% (inactive).
